Compounds with a hit are over-represented: about 6.2% of the library has one in this group of screens.
Lassa entry inh = inhibitors of Lassa virus binding or cell entry | Lassa virus pseudotype entry inhibition, cell reporter | Potency, µM (doses to about 37.9 µM), hits mostly inhibitors | 1.2% of 300,000 active | AID 540256; calls by dose curve; tested in HEK293 cells; also: nearly all actives have a fitted effect of over 50% in size
FMDV antiviral = foot and mouth disease virus antiviral activity | FMDV antiviral cell-based qHTS | Potency, µM (highest dose often 57.9 µM), actives largely listed as inhibitors | 1.2% of 410,000 active; calls by dose curve; tested in HEK293T cells; also: read-out not given here; nearly all actives have a fitted effect of over 45% in size
Marburg entry inh = blocks Marburg virus binding to or entry into cells. AID 540276. Potency, µM (top dose mostly 37.8 µM), actives largely listed as inhibitors. Marburg virus pseudotyped entry inhibition, cell reporter. 1.8% of 300,000 active; calls by dose curve; tested in HEK293 cells
HCMV antiviral = blocks human cytomegalovirus replication; HFF cells, HCMV-luciferase reporter, 72 h; hits give low values; activity change, negative = inhibition, % at 57.5 µM; 4.5% of 410,000 active; in the data active = activity change below about -60%; inconclusive = no clear call, values can overlap the other calls; inactive = above about -39%
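Two-dose cell screen: HFF monolayers treated with compounds and infected with luciferase-expressing HCMV at 1 PFU/cell, 72 h at 37C, then lysed for luciferase measurement.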
Of the large screens only hits and unclear results are named; the others gave an inactive call; ! = not confirmed by another sample.

CCOc1ccc2nc(N3C(=O)/C(=C/c4ccccc4)NC3=S)sc2c1	Lassa entry inh 13µM, Marburg entry inh inconclusive
O=C(COc1ccc(-c2ccccc2)cc1)N/N=C/c1cc(O)ccc1Br	HCMV antiviral -61.0
COc1cc(NC(=O)Cn2c(=O)n(CC3CCCO3)c(=O)c3cc(OC)c(OC)cc32)cc(OC)c1 (centres undefined)	none
COc1ccc(C(=O)C=CNNC(=O)c2ccc(Cl)cc2)cc1	Lassa entry inh 5.6µM, Marburg entry inh inconclusive
COc1ccc(-c2noc(CSc3nc(N)c(-c4ccccc4)c(=O)[nH]3)n2)cc1OC	none
COc1cc(C(=O)NC(=S)N(C)Cc2ccccc2)cc(OC)c1OC	none
O=C1CCCN2N=C(SCC(=O)Nc3ccccc3C(F)(F)F)SC2=N1	none
O=C(NNc1c2ccccc2nc2ccccc12)c1ccc(O)cc1	Lassa entry inh inconclusive, Marburg entry inh 5.8µM, HCMV antiviral inconclusive
COc1cccc2c1C(=O)c1c(O)c3c(c(O)c1C2=O)CC(O)(C(C)=O)CC3OC1CC(N(C)C)C(O)C(C)O1 (centres undefined)	Lassa entry inh inconclusive, Marburg entry inh inconclusive, HCMV antiviral -98
COCc1nnc(NC(=O)c2ccc(S(=O)(=O)N3CCCC3)cc2)o1	HCMV antiviral -60.8
Cn1nc(C(=O)NC2CCCCC2)c2c1-c1ccccc1S(=O)(=O)C2	HCMV antiviral -85 (no result: Lassa entry inh, Marburg entry inh)
Cc1nn(-c2ccccc2)c(C)c1/C=N/NC(=O)CSc1nnc(-c2ccccc2)n1-c1ccc(Cl)cc1	Lassa entry inh inconclusive, Marburg entry inh inconclusive
CC1(c2ccc3noc(-c4ccc(F)cc4)c3c2)OCCO1	FMDV antiviral inconclusive
O=C(Nc1ccc(Cl)cc1)N1CCN(c2ccc3nnc(-c4ccc(F)cc4)n3n2)CC1	Lassa entry inh inconclusive, Marburg entry inh inconclusive, HCMV antiviral -63!
Fc1ccccc1CNC1CN2CCC1CC2 (centres undefined)	none (no result: Lassa entry inh)
